# Values joined by “and” are separate entries in the source; they are usually repeats but may differ in a detail not shown here. Equal values may be shown once. Records with an inconclusive call do not appear. A call without a number means that no potency is given here. The source holds several records for some structures; these can differ, active in one and inactive in another. Active and inactive are the calls of the source. Unless noted, the call rests on the fitted dose curve; in most records, active means well fitted curve in the direction sought with a large enough effect; inconclusive means small, poorly fitted or top-dose-only effect, or another doubt; inactive means no such curve, though single readings can be large; an effect the other way counts as inactive or inconclusive.
# Tests used:
# [1] = biological target: Single-stranded DNA cytosine deaminase (Homo sapiens) (UniProt Q9GZX7); assay: Validation qHTS assay for inhibitors of Activation Induced Cytidine Deaminase (AID): AID signal (AID 1347429)
# Chain of Single-stranded DNA cytosine deaminase (Homo sapiens) (Q9GZX7 whole entry, looked up): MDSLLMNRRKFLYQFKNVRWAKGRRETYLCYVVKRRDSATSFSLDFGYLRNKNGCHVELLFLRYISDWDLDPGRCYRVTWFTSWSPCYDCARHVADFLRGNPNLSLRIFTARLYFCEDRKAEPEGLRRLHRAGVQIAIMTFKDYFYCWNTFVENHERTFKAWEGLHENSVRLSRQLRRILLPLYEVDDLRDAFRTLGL
# Outline: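 FRET deamination assay: 1 uM AID (4/3x stock) with UDG, compound up to 114 uM, then 250 nM DJC20/DJC23 substrate (4x stock) for 4 hr at room temperature. NaOH added, 30 min; fluorescence read 540/590 nm.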
# [2] = biological target: Calcium and integrin-binding protein 1 (Homo sapiens) (UniProt Q99828); assay: Validation qHTS for Identification of Calcium Integrin Binding protein 1 (CIB1) Competitor (AID 1508618)
# Chain of Calcium and integrin-binding protein 1 (Homo sapiens) (Q99828 whole entry, looked up): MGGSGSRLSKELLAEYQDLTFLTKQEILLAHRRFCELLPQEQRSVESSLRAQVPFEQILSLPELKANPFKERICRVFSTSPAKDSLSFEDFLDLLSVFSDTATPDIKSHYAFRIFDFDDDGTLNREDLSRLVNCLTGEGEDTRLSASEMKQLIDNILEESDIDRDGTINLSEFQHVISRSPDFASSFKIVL
# Outline: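 CIB1-GST (1 uM final) incubated 15 min at room temperature with compounds (up to 114 uM), then FITC-labelled alphaIIb peptide (100 nM) added. FP read (Ex 480/Em 540) after 15 min, pH 7.4 buffer containing 5 mM CaCl2.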
# [3] = biological target: Calcium and integrin-binding protein 1 (Homo sapiens) (UniProt Q99828); assay: Primary qHTS for Identification of Calcium Integrin Binding Protein 1 (CIB1) Competitor (AID 1508620);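 further: GST tagged CIB1 binding a fluorescein labelled alphaIIb integrin peptide tracer; top concentration of the series differs between compounds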
# Outline: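 Fluorescence polarization competition: CIB1-GST (1 uM final) preincubated with compound 15 min at room temperature, then FITC-labeled alphaIIb peptide (100 nM final) added for another 15 min. Polarization read at Ex 480/Em 540.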
# [4] = Primary qHTS for small molecule stabilizers of the endoplasmic reticulum resident proteome: Secreted ER Calcium Modulated Protein (SERCaMP) assay (AID 1508630)
# Outline: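 GLuc-SERCaMP-expressing SH-SY5Y cells, pretreated 16 h with compound, are challenged with thapsigargin to empty ER calcium stores; after 4 h, coelenterazine is added directly to the medium and luminescence is imaged.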
# [5] = A High-Content qHTS Against Drug Library for the Identification of Small Molecules that Inhibit DYT1 Early Onset Primary Dystonia-Associated Cell Pathology (AID 1645839; calls by dose curve; further: series mostly up to about 46 µM)
# Outline: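 Readout: %pathology, the punctate EGFP-TorsinA distribution from imaging, as the primary channel and cell count as the toxicity counterscreen. HEK293 Flp-In cells expressing delE TorsinA were induced with tetracycline and treated with compound for 48 h.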
# [6] = biological target: Cytochrome P450 2D6 (Homo sapiens) (UniProt P10635); assay: Cytochrome P450 family 2 subfamily D member 6 (CYP2D6) small molecule antagonists: luciferase biochemical (cell-free) qHTS assay (AID 1645840; active means well fitted curve in the direction sought with a large enough effect in the repeat runs; an effect the other way counts as inactive or inconclusive; further: nearly all actives have a fitted effect of over 55% in size; further: potency means the concentration at half of the fitted maximal effect)
# Chain of Cytochrome P450 2D6 (Homo sapiens) (P10635 whole entry, looked up): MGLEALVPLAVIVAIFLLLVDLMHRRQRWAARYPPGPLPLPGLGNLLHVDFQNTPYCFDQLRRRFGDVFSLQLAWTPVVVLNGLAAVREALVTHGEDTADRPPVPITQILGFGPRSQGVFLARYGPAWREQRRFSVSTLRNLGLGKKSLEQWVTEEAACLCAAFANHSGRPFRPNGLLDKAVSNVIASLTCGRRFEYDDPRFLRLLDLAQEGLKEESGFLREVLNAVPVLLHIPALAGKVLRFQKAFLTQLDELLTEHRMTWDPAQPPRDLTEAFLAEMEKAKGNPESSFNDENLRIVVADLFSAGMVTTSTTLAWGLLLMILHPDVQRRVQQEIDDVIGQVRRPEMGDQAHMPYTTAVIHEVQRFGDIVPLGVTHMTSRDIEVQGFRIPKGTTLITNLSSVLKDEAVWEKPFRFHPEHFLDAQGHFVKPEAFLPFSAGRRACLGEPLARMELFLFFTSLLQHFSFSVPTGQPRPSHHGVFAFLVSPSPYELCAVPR
# Outline: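 P450-Glo luminescent screen: recombinant CYP2D6 enzyme–proluciferin substrate mix preincubated with compound 10 min at room temperature, then NADPH regeneration added for 1 h at room temperature. Detection reagent added for 20 min; luciferin light read as relative luminescence units.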
# [7] = biological target: Cytochrome P450 2C9 (Homo sapiens) (UniProt P11712); assay: Cytochrome P450 family 2 subfamily C member 9 (CYP2C9) small molecule antagonists: luciferase biochemical (cell-free) qHTS assay (AID 1645842; active means well fitted curve in the direction sought with a large enough effect in the repeat runs; an effect the other way counts as inactive or inconclusive; further: nearly all actives have a fitted effect of over 55% in size; further: potency means the concentration at half of the fitted maximal effect)
# Chain of Cytochrome P450 2C9 (Homo sapiens) (P11712 whole entry, looked up): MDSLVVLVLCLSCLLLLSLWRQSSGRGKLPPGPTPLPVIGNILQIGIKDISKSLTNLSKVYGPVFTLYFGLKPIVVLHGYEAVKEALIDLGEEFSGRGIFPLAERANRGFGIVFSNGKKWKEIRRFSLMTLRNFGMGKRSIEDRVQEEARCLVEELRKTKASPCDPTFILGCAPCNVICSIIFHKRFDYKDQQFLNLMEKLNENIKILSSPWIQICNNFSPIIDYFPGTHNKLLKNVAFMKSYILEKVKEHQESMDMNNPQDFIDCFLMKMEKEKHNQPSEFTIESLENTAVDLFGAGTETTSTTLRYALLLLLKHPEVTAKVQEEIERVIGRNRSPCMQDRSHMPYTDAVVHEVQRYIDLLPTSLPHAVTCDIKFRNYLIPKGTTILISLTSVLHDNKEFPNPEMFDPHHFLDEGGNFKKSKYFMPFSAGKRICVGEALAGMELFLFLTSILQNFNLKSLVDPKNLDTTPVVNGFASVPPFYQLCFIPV
# Outline: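 Luminescence, after 20 min with luciferin detection reagent, reflected CYP2C9 turnover during a 1 h NADPH-driven reaction at 37C. Enzyme-substrate mix contained 0.4% bovine serum albumin and was preincubated with compound 10 min at room temperature.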
# Papain (Carica papaya) = Papain (Carica papaya) (UniProt P00784); assay: Primary qHTS assay for inhibitors of the protease papain (AID 1645873);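 further: papain turnover of Z-FR-AMC read as the AMC fluorescence gain over 10 min; series mostly up to about 50 µM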
# Chain of Papain (Carica papaya) (P00784 whole entry, looked up, the tested form may be a part): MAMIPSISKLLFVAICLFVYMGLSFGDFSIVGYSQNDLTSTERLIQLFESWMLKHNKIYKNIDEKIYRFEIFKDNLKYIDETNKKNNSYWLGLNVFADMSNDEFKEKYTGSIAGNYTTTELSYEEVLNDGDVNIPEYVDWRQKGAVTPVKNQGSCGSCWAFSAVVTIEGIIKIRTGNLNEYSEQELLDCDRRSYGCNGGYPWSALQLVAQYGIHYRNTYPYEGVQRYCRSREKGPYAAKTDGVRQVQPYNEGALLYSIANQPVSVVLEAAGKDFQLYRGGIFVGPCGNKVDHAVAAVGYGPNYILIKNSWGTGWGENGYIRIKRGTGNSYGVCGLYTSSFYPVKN
# [8] = Primary qHTS for inhibitors of nuclear receptor binding SET domain protein 2 (NSD2) in an isogenic RCH-ACV NSD2 p.E1099K mutant (9B) (AID 1645876); further: nearly all actives have a fitted effect of over 70% in size; further: potency means the concentration at half of the fitted maximal effect
# [9] = Primary qHTS for inhibitors of nuclear receptor binding SET domain protein 2 (NSD2) in an RCH-ACV wild type WT cells (2C) (AID 1645877); further: nearly all actives have a fitted effect of over 70% in size; further: potency means the concentration at half of the fitted maximal effect
# [10] = biological target: Rap guanine nucleotide exchange factor 3 (Homo sapiens) (UniProt O95398); assay: Confirmatory qHTS for antagonist of cAMP-regulated guanine nucleotide exchange factor 3 (EPAC1) (AID 1645880); further: nearly all actives have a fitted effect of over 55% in size
# Chain of Rap guanine nucleotide exchange factor 3 (Homo sapiens) (O95398 whole entry, looked up): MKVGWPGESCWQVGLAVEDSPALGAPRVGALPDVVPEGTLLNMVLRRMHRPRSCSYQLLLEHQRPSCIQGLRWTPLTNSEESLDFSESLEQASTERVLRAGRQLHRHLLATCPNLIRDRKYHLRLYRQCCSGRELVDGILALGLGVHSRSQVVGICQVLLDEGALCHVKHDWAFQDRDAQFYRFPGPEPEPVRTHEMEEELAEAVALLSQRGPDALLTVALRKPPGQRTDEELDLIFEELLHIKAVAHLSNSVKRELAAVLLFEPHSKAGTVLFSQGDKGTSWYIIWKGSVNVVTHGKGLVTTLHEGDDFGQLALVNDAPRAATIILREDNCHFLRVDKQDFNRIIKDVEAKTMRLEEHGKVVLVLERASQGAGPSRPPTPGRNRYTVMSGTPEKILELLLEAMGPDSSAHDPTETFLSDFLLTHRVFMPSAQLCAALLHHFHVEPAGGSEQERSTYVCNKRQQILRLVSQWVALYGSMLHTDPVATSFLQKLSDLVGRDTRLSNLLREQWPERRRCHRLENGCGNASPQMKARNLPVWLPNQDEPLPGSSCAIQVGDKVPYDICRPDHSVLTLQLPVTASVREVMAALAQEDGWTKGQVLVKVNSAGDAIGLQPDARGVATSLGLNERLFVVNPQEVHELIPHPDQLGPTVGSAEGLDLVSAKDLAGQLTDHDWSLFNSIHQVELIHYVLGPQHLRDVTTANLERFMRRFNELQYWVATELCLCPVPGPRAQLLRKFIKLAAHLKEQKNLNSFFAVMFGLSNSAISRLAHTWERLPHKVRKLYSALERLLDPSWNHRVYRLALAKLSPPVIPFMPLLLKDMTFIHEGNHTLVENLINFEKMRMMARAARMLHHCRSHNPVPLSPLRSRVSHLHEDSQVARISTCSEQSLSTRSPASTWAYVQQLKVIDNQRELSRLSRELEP
# Outline: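 Nucleotide exchange uses 100 nM EPAC1, 250 nM RAP1B-BODIPY-GDP and 50 uM GDP, with compounds in a concentration-titration series. After 5 min at room temperature, fluorescence (480 nm ex/540 nm em) is read every 5 min for 30 min. Data are normalized to control ATA and DMSO.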
# [11] = biological target: Rap guanine nucleotide exchange factor 3 (Homo sapiens) (UniProt O95398); assay: Confirmatory qHTS for agonist of cAMP-regulated guanine nucleotide exchange factor 3 (EPAC1) (AID 1645881);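 further: EPAC1 catalysed release of BODIPY-GDP from Rap1B seen as fluorescence loss; nearly all actives have a fitted effect of over 75% in size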
# [12] = biological target: Rap guanine nucleotide exchange factor 4 (Homo sapiens) (UniProt Q8WZA2); assay: Confirmatory qHTS for agonist of cAMP-regulated guanine nucleotide exchange factor 4 (EPAC2) (AID 1645884);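 further: nucleotide exchange releases bodipy-GDP from Rap1 and this lowers its fluorescence; nearly all actives have a fitted effect of over 65% in size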
# Chain of Rap guanine nucleotide exchange factor 4 (Homo sapiens) (Q8WZA2 whole entry, looked up): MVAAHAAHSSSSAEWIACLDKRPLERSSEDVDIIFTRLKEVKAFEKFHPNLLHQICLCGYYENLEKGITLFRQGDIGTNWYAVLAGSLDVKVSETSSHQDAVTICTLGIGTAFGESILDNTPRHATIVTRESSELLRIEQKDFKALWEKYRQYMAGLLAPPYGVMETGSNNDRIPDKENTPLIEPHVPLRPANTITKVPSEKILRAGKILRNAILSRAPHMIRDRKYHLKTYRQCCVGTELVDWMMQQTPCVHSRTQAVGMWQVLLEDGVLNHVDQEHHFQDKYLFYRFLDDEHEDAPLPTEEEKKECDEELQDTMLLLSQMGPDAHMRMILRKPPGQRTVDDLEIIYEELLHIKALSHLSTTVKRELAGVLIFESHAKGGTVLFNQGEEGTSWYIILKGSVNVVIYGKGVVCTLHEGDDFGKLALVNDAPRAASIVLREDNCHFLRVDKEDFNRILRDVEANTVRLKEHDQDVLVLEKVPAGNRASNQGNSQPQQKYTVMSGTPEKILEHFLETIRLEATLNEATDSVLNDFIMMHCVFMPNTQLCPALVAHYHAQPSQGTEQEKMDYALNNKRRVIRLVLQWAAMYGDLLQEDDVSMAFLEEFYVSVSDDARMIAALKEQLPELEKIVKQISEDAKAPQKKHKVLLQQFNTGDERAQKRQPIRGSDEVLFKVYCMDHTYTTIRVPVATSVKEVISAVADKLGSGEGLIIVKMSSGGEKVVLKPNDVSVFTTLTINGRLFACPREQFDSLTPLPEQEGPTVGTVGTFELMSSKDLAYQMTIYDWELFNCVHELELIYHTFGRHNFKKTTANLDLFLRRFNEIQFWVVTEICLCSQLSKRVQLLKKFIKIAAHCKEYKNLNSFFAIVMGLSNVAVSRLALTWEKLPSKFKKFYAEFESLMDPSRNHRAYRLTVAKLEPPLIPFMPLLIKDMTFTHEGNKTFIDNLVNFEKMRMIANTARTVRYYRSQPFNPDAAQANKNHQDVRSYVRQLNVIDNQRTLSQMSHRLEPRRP
# [13] = Primary qHTS for inhibitors of La Crosse Virus (LACV) - induced cell death in SH-SY5Y cells (AID 1508616);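 further: top concentration of the series differs between compounds; higher means more rescue of cells from virus-induced death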
# Outline: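 SH-SY5Y cells (6000/well) plated 24 h, then given compounds by pin transfer and LACV at 0.01 MOI for 6 days at 37C. Viability measured by ATPLite luminescence, normalized to infected DMSO and uninfected DMSO.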
# [14] = Confirmatory qHTS for small molecule stabilizers of the endoplasmic reticulum resident proteome: Secreted ER Calcium Modulated Protein (SERCaMP) assay (AID 1508628); further: potency means the concentration at half of the fitted maximal effect; nearly all actives have a fitted effect of over 40% in size
# Outline: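 SH-SY5Y cells stably expressing GLuc-SERCaMP, treated 16 h with compound (primary 1.53, 7.67, 38.3 uM; confirmation 11 concentrations, up to 76.6 uM), then 100 nM thapsigargin for 4 h. Secreted Gaussia luciferase in medium read by coelenterazine luminescence.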
# [15] = Counterscreen qHTS for small molecule stabilizers of the endoplasmic reticulum resident proteome: GLuc-NoTag assay (AID 1508627);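 further: SH-SY5Y cells given compound then 100 nM thapsigargin to empty ER calcium; series mostly up to about 76 µM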
# Outline: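 SH-SY5Y cells stably expressing constitutively secreted GLuc (no SERCaMP tag) were pre-incubated 5 h, treated with compound for 19 h, then 100 nM thapsigargin for 4 h at 37C; medium GLuc read by coelenterazine luminescence.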
structure (smiles),measurement,setting,value
COC(=O)Nc1nc2ccc(C(=O)c3cccs3)cc2[nH]1,Potency,[1],inactive
same,Potency,[2],inactive
same,Potency,[3],inactive
same,Potency,[4],inactive
same,Potency,[5],inactive
same,Potency,[6],inactive
same,Potency,[7],inactive
same,Potency,Papain (Carica papaya),inactive
same,Potency,[8],13.3 nM (active) and 93.4 nM (active)
same,Potency,[9],9.4 nM (active) and 66.1 nM (active)
same,outcome,[10],inactive
same,Potency,[11],inactive
same,Potency,[12],inactive
CC(C)(C)C(=O)Oc1ccc(S(=O)(=O)Nc2ccccc2C(=O)NCC(=O)O)cc1,Potency,[13],inactive
same,Potency,[2],inactive
same,Potency,[3],inactive
same,Potency,[4],inactive
same,Potency,[5],inactive
same,Potency,Papain (Carica papaya),inactive
same,Potency,[8],inactive
same,Potency,[9],inactive
Cc1ccc(-c2cc(C(F)(F)F)nn2-c2ccc(S(N)(=O)=O)cc2)cc1,Potency,[13],inactive
same,Potency,[2],inactive
same,Potency,[3],inactive
same,Potency,[6],13.8 µM (active)
same,Potency,[7],12.3 µM (active)
same,Potency,Papain (Carica papaya),inactive
Nc1nnc(-c2cccc(Cl)c2Cl)c(N)n1,Potency,[13],inactive
same,Potency,[2],inactive
same,Potency,[3],inactive
same,Potency,[4],inactive
same,Potency,[5],inactive
same,Potency,[7],inactive
same,Potency,Papain (Carica papaya),inactive
same,Potency,[8],inactive
same,Potency,[9],inactive
Cn1c(=O)c2[nH]cnc2n(C)c1=O,Potency,[13],inactive
same,Potency,[2],inactive
same,Potency,[3],inactive
same,Potency,[4],inactive
same,Potency,[5],inactive
same,Potency,Papain (Carica papaya),inactive
same,Potency,[8],inactive
same,Potency,[9],inactive
CN1C2CCC1CC(OC(=O)C(CO)c1ccccc1)C2 (configuration not stated),Potency,[13],inactive
same,Potency,[2],inactive
same,Potency,[14],39.8 µM (active)
CN(CCOc1ccc(NS(C)(=O)=O)cc1)CCc1ccc(NS(C)(=O)=O)cc1,Potency,[13],inactive
same,Potency,[2],inactive
same,Potency,[3],inactive
same,Potency,[4],inactive
same,Potency,[5],inactive
same,Potency,[7],inactive
same,Potency,Papain (Carica papaya),inactive
same,Potency,[8],inactive
same,Potency,[9],inactive
Cc1ccccc1N1C(=O)c2cc(S(N)(=O)=O)c(Cl)cc2NC1C (configuration not stated),Potency,[1],inactive
same,Potency,[13],inactive
same,Potency,[3],inactive
same,Potency,[5],inactive
same,Potency,[6],inactive
same,Potency,[7],inactive
same,Potency,[8],inactive
same,Potency,[9],inactive
COc1ccc(CCN(C)CCCC(C#N)(c2ccc(OC)c(OC)c2)C(C)C)cc1OC (configuration not stated),Potency,[15],inactive
same,Potency,[14],20 µM (active)
CCOC(=O)Nc1ccc(NCc2ccc(F)cc2)nc1N,Potency,[13],inactive
same,Potency,[3],inactive
same,Potency,[4],inactive
same,Potency,[5],inactive
same,Potency,[8],inactive
same,Potency,[9],inactive
same,outcome,[10],inactive
same,Potency,[11],inactive
same,Potency,[12],inactive
Clc1ccc2nsnc2c1NC1=NCCN1,Potency,[1],inactive
same,Potency,[13],inactive
same,Potency,[5],inactive
same,Potency,[7],inactive
same,Potency,Papain (Carica papaya),inactive
same,Potency,[8],inactive
same,Potency,[9],inactive
CN(C)C(=N)N=C(N)N,Potency,[13],inactive
same,Potency,[3],inactive
same,Potency,[5],inactive
CC1(C)O[C@H]2CC(=O)OC[C@]23[C@H]2CC[C@@]4(C)[C@H](c5ccoc5)OC(=O)[C@H]5O[C@]54[C@]2(C)C(=O)C[C@@H]13,Potency,[3],inactive
same,Potency,[5],inactive
same,Potency,[6],inactive
same,Potency,[7],inactive
same,Potency,[8],inactive
same,Potency,[9],inactive
Cc1cn([C@H]2C[C@H](N=[N+]=[N-])[C@@H](CO)O2)c(=O)[nH]c1=O,Potency,[13],inactive
same,Potency,[3],inactive
same,Potency,[5],inactive
same,Potency,[7],inactive
same,Potency,[8],inactive
CC(C(=O)O)c1cccc(C(=O)c2ccccc2)c1 (configuration not stated),Potency,[1],inactive
same,Potency,[13],inactive
same,Potency,[5],inactive
same,Potency,[7],19.5 µM (active)
same,Potency,Papain (Carica papaya),inactive
O=C(C1CCCCC1)N1CC(=O)N2CCc3ccccc3C2C1 (configuration not stated),Potency,[13],inactive
same,Potency,[2],inactive
same,Potency,[3],inactive
same,Potency,[5],inactive
same,Potency,[7],inactive
same,Potency,Papain (Carica papaya),inactive
same,Potency,[8],inactive
same,Potency,[9],inactive
COc1ccccc1N1CCN(CC(O)COc2cccc3ccccc23)CC1 (configuration not stated),Potency,[1],inactive
same,Potency,[13],inactive
same,Potency,[2],inactive
same,Potency,[3],inactive
same,Potency,[6],0.436 µM (active)
same,Potency,Papain (Carica papaya),inactive
CC1(CN2CCC(n3c(=O)[nH]c4ccccc43)CC2)OCc2ccccc2-n2cccc21 (configuration not stated),Potency,[13],inactive
same,Potency,[3],inactive
same,Potency,[6],1.38 µM (active)
same,Potency,[7],9.77 µM (active)
O=c1c(O)c(-c2ccc(O)c(O)c2)oc2cc(O)cc(O)c12,Potency,[1],inactive
same,Potency,[13],inactive
same,Potency,[3],inactive
same,Potency,[15],inactive
same,Potency,[4],inactive
same,Potency,Papain (Carica papaya),inactive
same,Potency,[8],11.9 µM (active) and inactive and 9.2 µM (active)
same,Potency,[9],inactive and 14.6 µM (active)
same,Potency,[11],inactive
same,Potency,[12],inactive
CC(C)Cc1ccc(C(C)C(=O)O)cc1 (configuration not stated),Potency,[13],inactive
same,Potency,[4],inactive
same,Potency,[5],inactive
same,Potency,[6],inactive
same,Potency,[7],inactive
same,Potency,Papain (Carica papaya),inactive
same,Potency,[8],inactive
same,Potency,[9],inactive

# Reference: PubChem BioAssay (NCATS)
